Data on eight compounds can be found in PubChem BioAssay (NCI).

Compounds without any hit were thinned out: in the full panel of roughly 83,000, 20% have a hit.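 Results are percent growth after 48 hours of single-concentration exposure. 100 means growth as in untreated cells, lower positive values show inhibition; negative values down to -100 show cell death.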 Values without a mark were called inactive. Active and inactive are the calls of the source. How the source made its calls: active means growth percent below 10; inactive means the rest.

Some test systems named below: NCI-H23 lung; NCI-H226 lung; NCI-H322M lung; HOP-62 NSCLC; NCI-H460 lung; HOP-92 NSCLC; NCI-H522 lung; A549/ATCC NSCLC; 786-0 renal; COLO 205 colon; DU-145 prostate; K-562 leukemia; MALME-3M melanoma; RXF 393 renal; SF-268 CNS; SF-295 CNS; SF-539 CNS; UACC-257 melanoma; M14 melanoma.
Common to all, as to test: NCI-60 one-dose screen, 48 h (100 = growth as untreated, 0 = no growth, -100 = all killed)
Holding throughout (settings): 10 µM unless noted

Take `N#Cc1c(-c2ccccc2Cl)cc(-c2c[nH]c3ccccc23)[nH]c1=O`: the growth is 69.9% in the assay on NCI-H23 lung; 64.3% in the assay on NCI-H226 lung; 72.9% in the assay with NCI-H322M lung; 67.2% in the assay on HOP-62 NSCLC; 65.9% with NCI-H460 lung; 44.9% in the assay on HOP-92 NSCLC. Also, the growth in the assay on NCI-H522 lung is 70.8%; in the assay on A549/ATCC NSCLC, 77.5%; in the assay with 786-0 renal it was 68.8%; in the assay on COLO 205 colon, 114%; in the assay on DU-145 prostate, 66%; in the assay with K-562 leukemia it was 20%. For the same compound, the growth with MALME-3M melanoma was 57.2%; with RXF 393 renal it was 48.7%; in the assay with SF-268 CNS, 80%; in the assay with SF-295 CNS it was 75.8%; with SF-539 CNS, 52.2%; in the assay with UACC-257 melanoma it was 82.3%. For the same compound, in the assay on M14 melanoma, the growth was 64.1%.
As for `N#Cc1c(-c2cccnc2)cc(-c2ccc3ccccc3c2)[nH]c1=O`, the growth in the assay on NCI-H23 lung is 77%; in the assay on NCI-H226 lung, 81.9%; in the assay on NCI-H322M lung, 90.1%; with HOP-62 NSCLC it was 91.8%; in the assay on NCI-H460 lung it was 83.7%; in the assay on HOP-92 NSCLC, 78.5%. Also, the growth is 66.2% in the assay on NCI-H522 lung; 85.1% with A549/ATCC NSCLC; 11.9% in the assay on 786-0 renal; 115% in the assay on COLO 205 colon; 80.2% in the assay with DU-145 prostate; 86.6% in the assay with K-562 leukemia. Also, the growth in the assay on MALME-3M melanoma is 94.8%; in the assay with RXF 393 renal it was 50.6%; in the assay with SF-268 CNS, 71.7%; in the assay on SF-295 CNS it was 71.4%; in the assay with SF-539 CNS, 7.22% (active); with UACC-257 melanoma, 105%. Moreover, the growth with M14 melanoma is 116%.
Take `CC(=O)Oc1ccccc1C(=O)[Se]C(=NC1CCCCC1)NC1CCCCC1`: the growth with NCI-H23 lung is -79.9% (active); in the assay on NCI-H226 lung, -88.1% (active); with NCI-H322M lung, -82.7% (active); with HOP-62 NSCLC, -87% (active); in the assay with NCI-H460 lung, -41.6% (active); in the assay on HOP-92 NSCLC, -13.6% (active). The growth with NCI-H522 lung was -89.1% (active); in the assay on A549/ATCC NSCLC, 0.226% (active); in the assay on 786-0 renal, -93.4% (active); in the assay on COLO 205 colon it was -70.6% (active); with DU-145 prostate, -80% (active); in the assay on K-562 leukemia, 3.88% (active). Besides, the growth with MALME-3M melanoma was -91.8% (active); in the assay with RXF 393 renal, -99.7% (active); in the assay on SF-268 CNS, 8.57% (active); with SF-295 CNS, -78.9% (active); in the assay on SF-539 CNS, -98.7% (active); in the assay with UACC-257 melanoma, -89.9% (active). Also, the growth with M14 melanoma was -73.7% (active).
Regarding `Cc1c(C(=O)NNC(=O)Nc2ccc(Cl)cc2)nnn1-c1ccc(Br)cc1`, the growth was 102% in the assay with NCI-H23 lung; 103% in the assay on NCI-H226 lung; 90.3% in the assay on NCI-H322M lung; 97.1% with HOP-62 NSCLC; 107% with NCI-H460 lung; 92.8% with HOP-92 NSCLC. The growth is 96.4% with NCI-H522 lung; 96.9% in the assay on A549/ATCC NSCLC; 96.7% with 786-0 renal; 107% with COLO 205 colon; 99.5% with DU-145 prostate; 92.2% with K-562 leukemia. For the same compound, the growth was 90.7% with MALME-3M melanoma; 90.5% with RXF 393 renal; 103% with SF-268 CNS; 98.8% in the assay with SF-295 CNS; 102% in the assay on SF-539 CNS; 99% in the assay on UACC-257 melanoma. For the same compound, the growth with M14 melanoma was 101%.
Consider `O=C(/C=C/c1ccc(-c2ccccc2)cc1)c1nc2ccccc2n1Cc1ccc(F)cc1`, for which the growth is 47.5% in the assay with NCI-H23 lung; -13.9% (active) in the assay with NCI-H226 lung; 64.5% with NCI-H322M lung; 36.1% with HOP-62 NSCLC; 36.5% in the assay on NCI-H460 lung; 35.4% in the assay with HOP-92 NSCLC. The growth in the assay on NCI-H522 lung is 64.1%; in the assay with A549/ATCC NSCLC, 61.9%; in the assay with 786-0 renal it was 30.7%; with COLO 205 colon it was 48.9%; with DU-145 prostate, 54.4%; in the assay with K-562 leukemia, 21.7%. Further, the growth in the assay with MALME-3M melanoma was 0% (active); in the assay with RXF 393 renal, 13.6%; in the assay on SF-268 CNS, 62.4%; in the assay with SF-295 CNS, 40.4%; in the assay on SF-539 CNS, -15.9% (active); with UACC-257 melanoma, 49.5%. Further, the growth with M14 melanoma was 39.6%.
Take `CCN(CC)C(=O)N/C(N)=N/c1nc2ccccc2s1`: the growth in the assay with NCI-H23 lung was 34.5%; in the assay with NCI-H226 lung it was 39.4%; in the assay with NCI-H322M lung, 81.4%; with HOP-62 NSCLC, 68.9%; in the assay on NCI-H460 lung, 67%; in the assay on HOP-92 NSCLC, 72.2%. For the same compound, the growth is 51.2% with NCI-H522 lung; 62.9% in the assay on A549/ATCC NSCLC; 63.2% in the assay on 786-0 renal; 86.4% in the assay with COLO 205 colon; 48.8% with DU-145 prostate; 30.3% with K-562 leukemia. The growth with MALME-3M melanoma was 56.8%; in the assay on RXF 393 renal, 58.5%; in the assay with SF-268 CNS it was 72.6%; with SF-295 CNS, 32.5%; with SF-539 CNS, 69.7%; with UACC-257 melanoma it was 40.5%. The growth with M14 melanoma is 71.9%.
Consider `N#Cc1ccc(C(=O)Nn2c(N)cc3ccccc3c2=O)cc1`, for which the growth with NCI-H23 lung is 93.8%; in the assay on NCI-H226 lung it was 84.4%; in the assay on NCI-H322M lung it was 94.7%; in the assay on HOP-62 NSCLC it was 99.3%; with NCI-H460 lung it was 80.3%; in the assay on HOP-92 NSCLC, 88.2%. Further, the growth was 95% with NCI-H522 lung; 94.4% with A549/ATCC NSCLC; 98.3% in the assay on 786-0 renal; 112% in the assay with COLO 205 colon; 115% in the assay with DU-145 prostate; 89.6% in the assay on K-562 leukemia. Besides, the growth in the assay on MALME-3M melanoma is 77.9%; with RXF 393 renal, 104%; in the assay on SF-268 CNS it was 106%; with SF-295 CNS, 99%; in the assay with SF-539 CNS, 90%; in the assay with UACC-257 melanoma it was 99.5%. Also, the growth with M14 melanoma was 94.5%.
For the compound `C(=C\c1cc(/C=C/c2ccccc2)c2ccccc2n1)/c1ccccc1`, the growth in the assay with NCI-H23 lung was 82.2%; in the assay on NCI-H226 lung it was 106%; in the assay with NCI-H322M lung, 120%; in the assay on HOP-62 NSCLC, 109%; in the assay on NCI-H460 lung it was 102%; in the assay on HOP-92 NSCLC, 84%. Further, the growth in the assay on NCI-H522 lung is 93.4%; in the assay with A549/ATCC NSCLC it was 101%; with 786-0 renal, 80.7%; in the assay with COLO 205 colon it was 118%; with DU-145 prostate, 101%; in the assay with K-562 leukemia it was 43.2%. Further, the growth in the assay with MALME-3M melanoma was 90.5%; with RXF 393 renal, 111%; in the assay with SF-268 CNS, 102%; in the assay with SF-295 CNS, 109%; with SF-539 CNS, 74.3%; with UACC-257 melanoma, 98.5%. Further, the growth with M14 melanoma is 51.4%.
